Source: ChEMBL document CHEMBL4513216, “Probing the Open Global Health Chemical Diversity Library for Multistage-Active Starting Points for Next-Generation Antimalarials” (ACS Infect Dis, 2020)
Among all 69,000 compounds or so, about 8,600 (12%) showed an effect of 50% or more. What follows is part of a selection rich in strong results, with near analogues and random picks from the rest.

These compounds were tested on Plasmodium berghei (assay: Screen against P. berghei liver stage (PbLuc), transformed with Luciferase, at 10uM). Details: tested at 10 uM.
Assay type: functional, HepG2

Compound	INHIBITION [%]
O=C(c1cc2cc(I)ccc2[nH]1)N1CCC(Nc2cccnn2)CC1	9.54
CCCS(=O)(=O)N1CCN(CCOC)c2nc(C)ccc2C1	29.8
O=C(NC1CCNCC1)C1(N2CCCCC2)Cc2ccccc2C1	26.9
COc1ccc(CNC(=O)c2nn(C)c3c2CS(=O)(=O)CC3)cc1	40
CCc1noc(CN2CCN(C(=O)N(CC)CC)CC2)n1	-7.31
CC1CCCN(Cc2c(C3CC3)[nH]c3ncccc23)C1 (stereo not given)	19.6
N#Cc1ccccc1OCCN1CCC(N2CCNC2=O)CC1	24
COCCO[C@H]1CCN(c2ccc(C)nn2)[C@H]1Cc1cnn(C)c1	13.7
C[C@@H]1CN(Cc2cc3ccccc3n2C)CC[C@@]1(O)C1CC1	8.7
COC(=O)CC(c1cccc(OC(F)F)c1)c1oc(C)cc(=O)c1O (stereo not given)	21.5
CCN(C)S(=O)(=O)N(CC)Cc1cccc(-c2ccncc2)c1	58.3
c1cc2nc(C3CCN(CC4CC4)CC3)nn2cc1N1CCCC1	8.47
COc1ccc(NC(=O)NCCCn2nc3ccccn3c2=O)cc1	16.8
COCCC(=O)N1C[C@@H](O)[C@H](N2CCN(c3ccccc3)CC2)C1	16.5
N[C@H]1CN(S(=O)(=O)N2CCCC2)C[C@@H]1c1ccccc1	44.2
CN(C)Cc1cc(=O)n2c(n1)CN(C(=O)Cc1cccs1)CCC2	27.6
OCCOc1ccc(NCc2cccc3[nH]ccc23)cn1	68.2
CCC(=O)NC1CCN(c2cccc(CC)c2)CC1	50.4
COc1ccc(C2CC(=O)NCc3nc(N(C)C)sc32)c(O)c1 (stereo not given)	36.6
Cc1ccc(C(=O)N2C[C@@H](OCc3cccnc3)[C@H]3OCCC[C@H]32)o1	10.6
O=C(NCC1CC2(CO1)CN(c1nncs1)C2)C1CCC1 (stereo not given)	1.36
O=C(NCc1cccnc1)[C@H]1CC[C@@H]2[C@@H](CCN2c2ncccn2)O1	74.2
N#Cc1c(F)cccc1N1CCN(C(=O)Nc2nncs2)CC1	-7.53
O=C(CN1CCCC(c2ncc[nH]2)C1)NCC(F)(F)F (stereo not given)	81.2
Cn1ccc(C(=O)NC2CCC23CCN(Cc2nccs2)CC3)c1 (stereo not given)	38.2
CCN(CC)CCCN1CCN(c2nc(C)cnc2C)CC1	71.1
Cc1ccsc1C(=O)N1CCC2(CC1)C(=O)N(C)CCN2CC1CC1	4.08
Cc1c(NC(=O)c2ccc(Br)cc2)c(C(=O)N(C)C)nn1C	17.6
CCN(CC)C(=O)N1CCN(CCc2ccncc2)CC1	15.5
CC(C)C(=O)NC1COC2(CCN(Cc3cccnc3)CC2)C1 (stereo not given)	16.1
